Tests used:
Test in all cases: PBM binding z-score (relative to random genomic background probes); higher = stronger binding; sequences stand for … in GC…GCGATTGACAGCGTAGAATGAAGG
[1] = tested on: FXR:RXRa (NR concentration 270 nM, RXRa partner concentration 90 nM)
How it was run: (§1)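 Each nuclear receptor dimer, without ligand, was incubated for 1 h on custom Agilent 4×180K protein-binding microarrays. Binding was detected with antibodies against each partner (one per run), and scanned fluorescence was regression-normalized. The binding z-scores are referenced to random human genomic background probes.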

[2] = tested on: LXRa:RXRa (NR concentration 270 nM, RXRa partner concentration 90 nM)
How it was run: as §1

[3] = tested on: LXRa homodimer (NR concentration 270 nM)
How it was run: as §1

[4] = tested on: LXRb:RXRa (NR concentration 270 nM, RXRa partner concentration 90 nM)
How it was run: as §1

[5] = tested on: LXRb homodimer (NR concentration 270 nM)
How it was run: as §1

[6] = tested on: PPARa:RXRa (NR concentration 270 nM, RXRa partner concentration 90 nM)
How it was run: as §1

[7] = tested on: PPARg:RXRa (NR concentration 180 nM, RXRa partner concentration 90 nM)
How it was run: as §1

[8] = tested on: PPARg:RXRa 270nM:90nM, anti-RXR (NR concentration 270 nM, RXRa partner concentration 90 nM)
How it was run: as §1

[9] = tested on: PPARg:RXRa 30nM:10nM, anti-RXR (NR concentration 30 nM, RXRa partner concentration 10 nM)
How it was run: as §1

[10] = tested on: PPARg:RXRa 90nM:30nM, anti-RXR (NR concentration 90 nM, RXRa partner concentration 30 nM)
How it was run: as §1

[11] = tested on: PPARg:RXRa DBDmut IVT, anti-RXR (DBD mutation: RXRa K156A/R161A, NR concentration 270 nM, RXRa partner concentration 90 nM)
How it was run: as §1

[12] = tested on: PPARg:RXRa IVT, anti-PPARg (NR concentration 270 nM, RXRa partner concentration 90 nM)
How it was run: as §1

[13] = tested on: PPARg DBDmut:RXRa IVT, anti-PPARg (DBD mutation: PPARg1 K132A/R137A, NR concentration 270 nM, RXRa partner concentration 90 nM)
How it was run: as §1

[14] = tested on: PPARg DBDmut IVT, anti-PPARg (DBD mutation: PPARg1 K132A/R137A, NR concentration 270 nM)
How it was run: as §1

[15] = tested on: PPARg homodimer (NR concentration 180 nM)
How it was run: as §1

[16] = tested on: PXR:RXRa (NR concentration 270 nM, RXRa partner concentration 90 nM)
How it was run: as §1

[17] = tested on: PXR homodimer (NR concentration 270 nM)
How it was run: as §1

[18] = tested on: RARa:RXR (NR concentration 270 nM, RXRa partner concentration 90 nM)
How it was run: as §1

[19] = tested on: RARa homodimer (NR concentration 270 nM)
How it was run: as §1

[20] = tested on: RARb:RXRa (NR concentration 270 nM, RXRa partner concentration 90 nM)
How it was run: as §1

Sequence	PBM binding z-score [1]	PBM binding z-score [2]	PBM binding z-score [3]	PBM binding z-score [4]	PBM binding z-score [5]	PBM binding z-score [6]	PBM binding z-score [7]	PBM binding z-score [8]	PBM binding z-score [9]	PBM binding z-score [10]	PBM binding z-score [11]	PBM binding z-score [12]	PBM binding z-score [13]	PBM binding z-score [14]	PBM binding z-score [15]	PBM binding z-score [16]	PBM binding z-score [17]	PBM binding z-score [18]	PBM binding z-score [19]	PBM binding z-score [20]
TCTAGTTGGGCAAAGGTCACACACTCGAAATGCG	5.48	5.45	3.14	5.08	0.789	6.58	10.4	9.73	9.07	10.3	2.75	5.71	0.687	1.14	5.11	5.64	1.26	6.56	2.44	5.1
TCTAGCAGGCCAGAGGGTAACTCAAGAGGTACGG	0.0239	-0.0819	-0.636	-0.399	-1.36	1.15	2.11	3.56	2.38	3.26	0.667	0.376	-0.698	-0.379	0.0885	-0.174	-0.643	-0.0159	-0.296	0.332
TCATATAGGTAAACAGGGGAAAGTCCGTAAGTTA	1.29	1.09	0.283	0.925	-0.0206	1.61	1.52	2.89	3.92	3.45	4.67	3.46	1.62	0.87	1.18	0.921	0.414	1.21	0.805	0.676
TCACCAAGGTGAAAGGTCGTTGATGCACGCCTTG	3.32	3.01	-0.0102	2.68	-0.932	5.28	7.74	7.39	6.81	7.43	3.13	4.81	0.292	0.0423	0.508	3.77	-0.165	4.87	-0.322	3.17
TCGAGTCGGTTAGTCGGGGCATTCAGCCAACATA	-0.133	-0.389	-0.468	0.0657	-0.884	0.295	-0.72	0.168	0.645	0.378	0.436	-0.0905	-0.814	-1.24	-0.388	-0.0849	-0.566	-0.027	-1.36	-0.00486
GGAACGAGGGAATTCGAGTTGATAGCATGGCGAT	-0.4	-0.535	-0.72	-0.978	-1.16	-0.557	0.44	-0.504	-0.356	-0.529	-0.111	-0.244	-0.28	0.0147	-0.611	-0.165	-0.439	-0.36	-0.411	-0.688
TCTTGTAAATCAGCAGGTTAAGAAAGCTGGCCAA	0.256	0.519	-0.233	0.511	-0.113	0.935	-0.661	1.45	3.06	2.45	1.8	-0.234	-0.435	-0.222	0.0187	0.477	-0.284	0.789	0.26	0.224
TCTAGTTGGTCACGGACGTCACACACGACGGGTA	0.24	0.203	-0.153	0.406	0.211	0.764	1.24	1.59	2.77	1.95	2.14	1.94	1.1	1.25	0.55	0.245	0.184	0.485	0.469	1.57
TCATATAGGTAAATGATAGGTGAAAGTCCGATCT	1.32	1.17	0.558	1.22	0.404	1.74	1.51	2.71	3.76	3.23	3.92	2.51	1.28	1.62	1.19	0.828	0.487	1.49	1.16	0.612
AGTCAATGTTCAGGACGAGGTAACGTAAAGCACG	-0.0403	-0.35	-0.0733	-0.154	-0.516	-0.141	0.531	-0.297	0.071	-0.0574	-0.569	0.526	0.282	0.266	-0.126	-0.119	-0.33	0.306	0.567	0.167
GGAACGAGGGCAAGTTGTTAGCAGAGTTTGATGG	0.972	0.498	-0.221	0.541	-0.646	1.84	0.863	1.04	-0.161	0.479	3.77	2.94	-0.421	-0.269	0.194	0.979	0.561	0.459	-0.28	2.78
TCTGGTAGATCAAAGGTTAAGAAAGCCGAAGCCT	1.8	2.1	0.139	2.08	-0.305	3.73	6.37	6.52	5.92	6.95	1.47	2.16	-0.482	0.322	0.978	1.97	0.168	2.79	0.25	1.91
TATACAGGGTCACAGGCCAGAGTACGAATGTCGA	7.56	5.94	2.06	4.84	2.2	6.06	8.05	6.76	3.77	5.75	2.88	5.43	2.95	3.73	3.45	4.32	0.522	5.21	1.31	4.8
GCTATTAGTGGAAAGGGCAACCGAATGATTCTCG	0.118	0.287	-0.215	0.268	-0.406	1.68	1.88	3.6	1.97	3.34	0.437	0.575	0.104	-0.457	0.772	0.478	-0.0365	0.745	0.726	1.93
TCTGCTAGGTCAGTTGGTAAGCTAACGAGCTGCC	0.91	0.626	-1.01	0.157	0.503	0.96	0.118	1.28	1.04	1.18	2.46	2.46	-0.0986	0.0442	-0.393	-0.186	-1.11	0.233	-1.42	3.29
TCATATAGGTAAACAGGTGAAAGGCCGTAAGTTA	1.02	0.944	0.383	0.971	0.244	3.2	5.16	4.67	4.73	5.29	4.71	4.59	1.06	1.36	1.42	0.956	0.656	1.37	1.25	0.989
ATCTCTAGGTAATGATAGTTCAGTGAATGCAAAT	0.391	3.56	0.99	0.864	0.755	0.625	0.774	0.986	0.371	0.513	2.25	2.17	1.1	1.74	1.21	1.12	0.747	0.583	0.965	0.694
TCTTGTAGATCAGGAGGTTAAGAAAGCTGGCCAA	0.046	0.738	0.262	0.752	-0.475	1.46	-0.25	1.8	2.55	2.11	1.51	0.654	0.143	-0.244	0.0785	0.352	-0.154	0.854	-0.318	0.586
ATATGTAGGTTAAGGGTTATTCAGGTTGGTTCGC	2.31	3.16	1.3	2.8	1.11	5.82	10.4	8.81	8.91	9.75	7.57	7.51	3.47	3.04	2.78	2.84	1.6	2.88	2.39	1.88
GCTATTAGTTGAAACGGCAACCGAATGATTCTCG	-0.263	-0.34	-0.23	-0.237	0.111	-0.33	0.341	-0.00574	0.0955	0.0763	0.254	-0.276	-0.0416	-0.0923	0.137	-0.267	0.122	-0.411	-0.177	-0.226
ATATGTAGGTTACATCCGGTTCATTCAGGCTATG	1	4.13	1.07	2.07	0.614	3.53	5.17	4.39	2.2	3.81	7.75	7.32	3.76	2.01	1.08	3.66	5.68	1.55	0.415	1.22
ATACCAAGGTGACCGTGAGGTCGTTGATACTAAC	3.38	2.05	0.765	2.02	-0.023	2.4	1.44	1.39	0.228	0.726	1.21	2.77	0.39	0.266	1.4	3.8	1.45	3.05	0.22	2.46
AGAACGAGGGCCCGCTGAGTTGATAGCAGAGTAG	-0.807	-1.1	-0.871	-1.53	-1.19	-1.78	-0.00223	-1.4	-0.848	-1.55	-0.75	-0.481	-0.976	-0.618	-1.15	-0.97	-1.05	-1.3	-1.68	-0.616
CCTAGTTGGTCAGGAGGGCACACACCGGATATGA	0.184	0.335	0.0656	0.24	-0.0952	0.641	0.988	0.912	0.0866	0.594	0.374	1.62	-0.178	-0.301	1.22	0.369	0.17	0.233	0.714	1.71
CCTTACGGGACACTGACAGGTTATAGCATTTGGA	-0.0808	-0.0885	0.186	0.0675	-0.248	-0.0851	0.499	-0.397	0.123	-0.284	0.975	0.149	0.162	-0.682	-0.0979	-0.2	0.162	-0.0303	0.647	0.42
ACAGACAGGTGAGTGAAGGCAACTCAGCTGGACG	-0.0161	-0.412	-0.593	-0.733	-0.607	-0.0544	0.543	-0.0793	-0.458	-0.591	0.534	0.283	0.108	-0.0836	-0.372	-0.299	-0.329	-0.0789	-0.354	0.403
AGAATGAGGTTATTTAGATCAGGGAATTGCGGTC	2.23	1.9	0.538	1.56	0.456	2.9	1.33	1.89	0.586	1.17	2.96	2.43	1.1	0.243	1.23	1.34	0.696	1.6	0.731	1.38
CAAACTAGGTCAAGAGGTCAAAGTACGCTTCCCG	7.11	6.18	5.74	5.71	2.26	6.64	10	8.3	7.25	8.63	8.34	8.65	3.41	3.08	4.62	6.26	3.22	7.37	3.18	5.45
TCTAGCAGGCCAGATGGTCACTCAAGAGGTACGG	-1.05	-0.551	-0.782	-1.05	-1.42	-0.0486	0.594	0.971	1.81	1.28	0.614	-0.0638	-0.764	-0.948	-0.88	-0.46	-0.899	-0.205	-1.39	0.242

Reference: the supplement of paper PMC6555819
